The text below walks through data of PubChem BioAssay (Tox21).

Records with an inconclusive call do not appear. Active and inactive are the calls of the source. Calls follow the shape of the full dose curve.

The nature of this assay: qHTS assay to identify small molecule agonists of the NFkB signaling pathway - cell viability counter screen (AID 1159515). Also: nearly all actives have a fitted effect of over 55% in size. The following applies: NFkB-bla ME-180 viability, CellTiter-Glo luminescence, 5 h; series mostly up to 61 µM. From the text:
National Center for Advancing Translational Sciences [NCATS]
NIH Chemical Genomics Center [NCGC]
U.S. Environmental Protection Agency [EPA]
National Institutes of Environmental Health Sciences [NIEHS]
National Toxicology Program [NTP]
U.S. Food and Drug Administration [FDA]
Transcription factors and their stimulated target gene expression play pivotal roles across many cellular processes including responses to environmental stimuli. Proper regulation of associated pathways is critical to maintain cell health and function. Constitutive activation of transcription factor pathways has been implicated in tumors as it may block cellular functions such as apoptosis and lead to invasion and metastasis. One important transcription factor that stimulates gene expression in response to cytokines, UV radiation, and other stimuli is nuclear factor-kappa B (NFkB). To measure activation of the NFkB pathway, the CellSensor NFkB-bla ME-180 cell line (Life Technologies, Carlsbad, CA) that stably expresses beta-lactamase reporter gene under the regulation of a NF-kB response element was used. This assay allows measurement of the NFkB pathway activity induced by compounds in a ME-180 cell line. This system quantitates NF-kB activity using a FRET-based assay system where beta-lactamase expression disrupts FRET, allowing for fluorescent measurement of activity. This cell line has been used to screen the Tox21 10K compound library and to identify compounds that induce the NFkB pathway activity. The cytotoxicity of the Tox21 compound library against the NFkB-bla ME-180 cell line was tested in parallel by measuring cell viability using the CellTiter-Glo assay in the same wells.
Tox21 Assay Protocol Summary:
NFkB-bla ME-180 cells were dispensed at 2,000 cells/6 uL of assay medium per well into black wall/clear-bottom 1536-well plates using a Multidrop Combi (ThermoFisher Scientific, Waltham, MA) dispenser. After the assay plates were incubated at 37 C and 5% CO2 for an overnight, 23 nL of compounds dissolved in DMSO, positive controls or DMSO only was transferred to the assay plate by a Pintool station (Kalypsys, San Diego, CA). The assay plates were incubated at 37 C and 5% CO2 for 5 hr. One uL of LiveBLAzer B/G FRET substrate (Life Technologies) was added using a Flying Reagent Dispenser (Aurora Discovery, San Diego, CA) and the plates were incubated at room temperature for 1.5 hr. Fluorescence intensity (405 nm excitation, 460 nm and 530 nm emissions) was measured using an Envision plate reader (PerkinElmer, Shelton, CT). For cytotoxicity, 3 ul/well of CellTiter-Glo reagent was added into the assay plates using an FRD. After 30 min incubation at room temperature, the luminescence intensity was measured using a ViewLux plate reader (PerkinElmer).
(qHTS replaces the single test concentration by a dilution series.)
`Cc1c[nH]c(=S)[nH]c1=O`: the compound was classed as inactive.
`C1CSCCS1`: the call was inactive.
In the case of `C=CCc1cc(OC)c(O)c(C(=O)NCCO)c1`, the compound was classed as inactive.
`CCN(CC)C(=O)N(CC)CC`: the compound was called inactive.
Turning to `c1ccc(CN(CC2=NCCN2)c2ccccc2)cc1`, the call was inactive.
For `CC(C)C1=CC2=CC[C@@H]3[C@](C)(CCC[C@@]3(C)C(=O)O)[C@H]2CC1`, the compound was called inactive.
For `C=O` the value was “inactive”; for `CNCCC(Oc1ccccc1OC)c1ccccc1` (stereo not given), “inactive”.
On to `ClC(Cl)Cl`, for which the outcome was inactive.
Regarding `O=C1CCCCCCCCCCC(=O)OCCO1`, the outcome was inactive.
For `CCCCCOc1ccc(C2SC(=O)NC2=O)cc1OCC` (stereo not given) the value was “inactive”.
As for `CC(C)CC(=O)OCc1ccccc1`, the compound was classed as inactive.
For `O=S(=O)(O)C(F)(F)F`, the call was inactive.
Turning to `CN1CCN(C2=Nc3ccccc3Oc3ccc(Cl)cc32)CC1`, the compound was classed as inactive.
Regarding `CC1(C)O[C@@H]2C[C@H]3[C@@H]4CCC5=CC(=O)CC[C@]5(C)[C@@]4(F)[C@@H](O)C[C@]3(C)[C@]2(C(=O)CCl)O1`, the result was inactive.
For `CN1CCN(c2c(F)cc3c(=O)c(C(=O)O)cn4c3c2SCC4)CC1`, the outcome was inactive.
For `C=CC(C)(O)CC/C=C(\C)CCC=C(C)C` (stereo not given) the value was “inactive”; for `CCCC1CCC(=O)O1` (stereo not given), “inactive”.
On to `OCc1ccccc1O`, for which the outcome was inactive.
With `COc1ccc2nc(NC(=O)Nc3ccccc3)sc2c1`, the call was inactive.
For the compound `O=c1[nH]c(=O)n([C@H]2C[C@H](O)[C@@H](CO)O2)cc1C(F)(F)F`, the outcome was inactive.
As for `CN(C)Cc1ccccc1`, the call was inactive.
As to `CC1=C(O)C(=O)OC1C` (stereo not given), the compound was classed as inactive.
On to `CC(C)(C)c1cccc(O)c1`, for which the outcome was inactive.
As for `CCOc1ccc(NS(=O)(=O)c2ccc(N)cc2)nn1`, the outcome was inactive.
For `C[C@@H]1CN(c2c(F)c(F)c3c(=O)c(C(=O)O)cn(C4CC4)c3c2F)C[C@H](C)N1` the value was “inactive”; for `CN(CCCN1c2ccccc2CCc2ccccc21)CC(=O)c1ccc(Cl)cc1`, “inactive”.
Regarding `CCC(=O)Nc1ccc(O)cc1`, the compound was called inactive.
For `O=C(C(Cl)Cl)N1CCOC12CCCCC2`, the compound was classed as inactive.
In the case of `CCCOCCC`, the result was inactive.
Regarding `Cc1cc2c(s1)Nc1ccccc1N=C2N1CCN(C)CC1`, the call was inactive.
Consider `O=C(O)C(=O)Cc1c[nH]c2ccccc12`, for which the outcome was inactive.
As to `Oc1ccccc1C=NCc1ccccc1`, the call was inactive.
As to `CCC(=O)O[C@]1(C(=O)SCF)[C@H](C)C[C@H]2[C@@H]3C[C@H](F)C4=CC(=O)C=C[C@]4(C)[C@@]3(F)[C@@H](O)C[C@@]21C`, the outcome was inactive.
For `COc1ccccc1OCC(O)COC(N)=O` (stereo not given) the value was “inactive”.
As for `CCc1cc2cc(OC)c(OC)cc2c(Cc2ccccc2)n1`, the result was inactive.
For `CC[C@H]1CC[C@H](NCc2cc3c(cc2OC)[C@H]2C[C@H]2C(=O)N3C)[C@H](c2ccccc2)N1` the value was “inactive”; for `CN(C)CC[C@@H](c1ccc(Cl)cc1)c1ccccn1`, “inactive”; for `CCC1(C)NC(=O)NC1=O` (stereo not given), “inactive”.
For `Cc1ccccc1C(=O)Nc1ccc(C(=O)N2CCCC(O)c3cc(Cl)ccc32)c(C)c1` (stereo not given) the value was “inactive”.
